# Reference: PubChem BioAssay AID602 (SRMLSC, 2007)
# About 35 (0.04%) of roughly 85,000 compounds were called active. This is one part of a sample in which actives are shown more often than they occur.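 How the source made its calls: active means viability drop by adding the cancer drug above about 55%, with treated viability meeting a 40% cutoff (limit read from the data); inactive means the rest, inconclusive results apart.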
# Assay: MRP1 drug-resistance reversers in H69AR cells – cell-based, doxorubicin co-treatment, primary screen (AID 602);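 on differential viability (reversal): larger differential means the compound sensitizes cells more to doxorubicin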
# Conditions: CellTiter-Glo, 72 h, at 10 µM; for differential viability (reversal): stronger effect = higher value
# [1] = H69AR cells + 2 uM doxorubicin, measured here: viability with 2 uM doxorubicin, stronger effect = lower value
# [2] = H69AR cells, measured here: cytotoxicity without doxorubicin
Structure (SMILES),differential viability (reversal) (H69AR cells + 2 uM doxorubicin),viability [1] [%],viability [2] [%]
Cc1cccc(S(=O)(=O)CC(=O)Nc2nc(-c3ccccc3)cs2)c1,12.9% (inactive),86.8,99.7
O=C(c1ccc2c(c1)OCO2)N1CCN(C(=O)c2ccco2)CC1,18.9% (inactive),73,91.9
COc1ccc(CNC(=O)CCn2cccc2)cc1,-1.19% (inactive),100,98.9
CCN(CC(=O)Nc1ccccc1OC)C(=O)Cn1cnc2ccccc2c1=O,8.46% (inactive),84.2,92.7
O=c1[nH]c2c(c(=O)n1Cc1ccccc1)CCC2,3.8% (inactive),94.9,98.7
CCOc1cc2[nH]c(=S)n(CCN3CCCCC3C)c(=O)c2cc1OCC (stereo not drawn),3.92% (inactive),78.5,82.5
O=C(CN1CCCCCC1)N1c2ccccc2Sc2ccc(C(F)(F)F)cc21,-13.5% (inactive),50.3,36.8
O=C(c1ccc(Cl)c(Cl)c1)N1CCCC1,-4.92% (inactive),100,95.3
Nc1nc(C23CC4CC(CC(C4)C2)C3)cs1,-3.46% (inactive),96.8,93.3
COc1ccc(NC(=O)C2C3C=CC(C3)C2C(=O)NCc2ccccn2)c(OC)c1 (stereo not drawn),48.3% (inactive),44.7,93.1
COCCn1c(C)cc(C2=NNC(=Nc3ccc(F)cc3)SC2)c1C,-17.5% (inactive),106,88.2
Cc1ccc(SCCC(=O)OCC(=O)Nc2ncc(Cl)cc2Cl)cc1,6.94% (inactive),72.7,79.6
Cn1c(=O)c2c(SCC(=O)N3CCOCC3)nc(C3CC3)nc2n(C)c1=O,-2.72% (inactive),84.5,81.8
CCOC(=O)N1CCC(Nc2c(NCCCN3CCN(CC)CC3)c(=O)c2=O)CC1,2.1% (inactive),109,112
Cc1ccc(N(CC(=O)Nc2cc(C)cc(C)c2)S(=O)(=O)c2cccc3nonc23)cc1,-3.92% (inactive),101,96.6
O=C(/C=C/NNC(=O)c1cccc(Br)c1)c1ccccc1,-16.9% (inactive),78.5,61.5
COc1ccc(NC(=O)Nc2ccc3nc(C)c(C)nc3c2)cc1,5.42% (inactive),85.3,90.7
CC(C)(CNC(=O)c1cc(=O)[nH]c2ccccc12)N1CCOCC1,3.32% (inactive),97.6,101
CC(c1ccco1)N(C(=O)Nc1ccccc1)C1CCCCC1 (stereo not drawn),8.57% (inactive),69.1,77.7
O=C(CCN1C(=O)c2ccccc2C1=O)Nc1cccc(F)c1,0% (inactive),98.2,98.2
N=c1c2c3c(sc2nc2n1CCCCC2)CCCC3,9.08% (inactive),75.2,84.3
Cc1csc(OCC(=O)Nc2ccc(C)c(C)c2)n1,0.06% (inactive),107,107
COCCCNC(=O)CN1CCN(Cc2ccccc2Cl)C1=O,11.7% (inactive),86.8,98.5
Cc1cc(C)c(NC(=O)CN2CCOCCOCCOCCOCC2)c(C)c1,8.19% (inactive),89,97.2
Cc1ccc(-n2ncc3c(=O)n(-c4ccc(C)c(C)c4)c(-c4ccco4)nc32)cc1,-39.7% (inactive),71,31.3
O=S(=O)(NCCc1ccccc1)c1ccccc1,7.78% (inactive),95.5,103

Structure (SMILES),differential viability (reversal) (H69AR cells + 2 uM doxorubicin),viability [1] [%],viability [2] [%]
COc1ccc(CCNS(=O)(=O)c2ccc(Cl)s2)cc1OC,13.7% (inactive),79.3,93
CS(=O)(=O)N(Cc1ccc(Cl)cc1)c1ccc(C(=O)NCCSCc2ccco2)cc1,-17.6% (inactive),111,93.7
COc1cccc(OC)c1C(=O)Nc1ccc(N2CCCCC2)cc1,15% (inactive),90.1,105
Cc1cc2nc(C)n(CCCNC(=O)Nc3ccccc3)c2cc1C,7.8% (inactive),83.9,91.7
O=C(CSc1nc2cccnc2n1Cc1ccccc1)N1CCc2ccccc21,10.8% (inactive),59.3,70.1
O=C(Nc1ccc2oc(-c3ccc4ccccc4c3)nc2c1)c1cccs1,-0.32% (inactive),2.97,2.65
O=c1cc(CN2CCN(c3cccc(Cl)c3)CC2)c2cc3c(cc2o1)CCCC3,36.9% (inactive),82.6,120
COc1ccc(Cl)cc1C(=O)NCc1cn(C)nc1C,5.94% (inactive),80.2,86.1
Cc1ccc(C(=O)N/N=C/c2sc(=O)n(Cc3cccc(C(=O)O)c3)c2Cl)cc1,-5.62% (inactive),92.7,87.1
C=CCn1c(SCC(=O)c2ccc(Br)cc2)nnc1C(C)NC(=O)Cc1ccc(OC)cc1 (stereo not drawn),22.5% (inactive),49.3,71.8
CCSc1ccccc1C(=O)NCc1ccc(OC)cc1,7.76% (inactive),84.9,92.6
O=C(Nc1nnc(SCc2ccccc2)s1)c1ccco1,5.76% (inactive),90.2,96
CCOc1cccc(C(=O)Nc2nnc(-c3cccs3)s2)c1,-41.2% (inactive),103,62.1
CC(C)(C)NC(=O)Cn1c(SCC(=O)Nc2nccs2)nc2ccccc21,7.96% (inactive),84.5,92.5
CCn1c(-c2ccoc2C)n[nH]c1=S,3.26% (inactive),86.2,89.5
CCn1c(SCC(=O)c2ccc3ccccc3c2)nnc1-c1cccs1,5.66% (inactive),98.1,104
CCOC(=O)C1=C(CSc2nnnn2C)N(C)C(=O)NC1c1ccccc1 (stereo not drawn),12.1% (inactive),81,93.1
CC(C)CCOc1ccc(C(=O)C[N+]2(C)CCOCC2)cc1,16.9% (inactive),86,103
CC(C)C(=O)NC(NC(=S)NC1CCS(=O)(=O)C1)C(Cl)(Cl)Cl (stereo not drawn),6.22% (inactive),95.7,102
CCCc1nc2scc(-c3ccc(C)cc3)c2c(=O)n1N,-37.7% (inactive),83.8,46.1
CC(C)CC(N=C1NC(C)(C)Cc2ccccc21)C(=O)O (stereo not drawn),9.71% (inactive),98.6,108
O=C1CC(Sc2ncn[nH]2)C(=O)N1c1ccccc1 (stereo not drawn),9.11% (inactive),87,96.1
COC(=O)/C(NC(C)=O)=C(\C)c1ccc(Cl)cc1,-15.7% (inactive),118,102
CCOC(=O)c1c(N)sc(C(C)=O)c1C,11.1% (inactive),81.7,92.8
COC(=O)C1=C(C(=O)OC)C2(OC1c1ccc(Br)cc1)C(=O)c1ccccc1C2=O (stereo not drawn),12.1% (inactive),94,106
Cc1ccc(O)c(CNc2nc3ccccc3n2C)c1,3.81% (inactive),84.6,88.4

Structure (SMILES),differential viability (reversal) (H69AR cells + 2 uM doxorubicin),viability [1] [%],viability [2] [%]
Cc1cc(NC(=O)CSc2nc(C(C)C)nc3sc4c(c23)CCC(C)C4)no1 (stereo not drawn),-2.83% (inactive),8.84,6.01
CCC(O)CNc1nc(-n2nc(C)cc2C)nc2sc3c(c12)CC(C)(C)OC3 (stereo not drawn),-4.15% (inactive),48.8,44.6
Cc1cnc(NC(=O)C2CCCC2)s1,-2.44% (inactive),100,97.7
COc1c(F)c(F)c(C(=O)O)c(Nc2ccccc2C)c1F,3.75% (inactive),94.8,98.5
COc1cccc(N(CC(=O)NCCSc2ccccn2)S(C)(=O)=O)c1,3.02% (inactive),92.5,95.5
Cc1cccc(N2CCN(C(c3ccc(N(C)C)cc3)c3nnnn3C(C)(C)C)CC2)c1C (stereo not drawn),2.35% (inactive),81,83.3
Cn1c(SCC(=O)C(C)(C)C)nnc1-c1ccccn1,3.29% (inactive),95,98.3
COc1ccc(C2C(C#N)=C(/N=C/N3CCOCC3)OC3=C2C(=O)CC(C)(C)C3)cc1OC (stereo not drawn),12.9% (inactive),83.8,96.7
Cc1nnc(SCC(=O)NC2CCCC2)s1,7.72% (inactive),107,115
COc1ccc(CC(NC(C)=O)C(=O)N2CCN(C(=O)Nc3cccc(Cl)c3)CC2)cc1OC (stereo not drawn),6.8% (inactive),85,91.8
CCOC(=O)c1cnc(SCC(=O)Nc2ccccc2C(=O)OC)nc1N,2.9% (inactive),84.2,87.2
CCCc1nc(NCc2ccc3c(c2)OCO3)c2nnn(Cc3ccccc3Cl)c2n1,1.6% (inactive),23,24.6
CCC(C)(C)n1nnnc1CN1CCN(c2nc3ccc(C)cc3cc2C#N)CC1,0.16% (inactive),81.3,81.4
C=CCc1ccc(OCCOc2cccc(/C=N/n3cnnc3)c2)c(OC)c1,9.09% (inactive),71.3,80.3
O=C(NC1CCCC1)C(c1ccccn1)N(C(=O)c1csnn1)C1CCCC1 (stereo not drawn),0.73% (inactive),80.5,81.2
CC(=O)NC1(c2cccc(F)c2)CCN(CC(=O)NC(C)C)CC1,-7.86% (inactive),90.6,82.8
CCOc1cc(C(=O)Nc2c(C)ccc3nsnc23)cc(OCC)c1OCC,-5.65% (inactive),84,78.3
CC1(C)CCc2nc(SCc3ccccc3)c(C#N)cc2C1,3.69% (inactive),77.7,81.4
CCOC(=O)C1C(=O)NCC1c1ccccc1 (stereo not drawn),1.49% (inactive),98.4,99.9
CCCOn1c(-n2nc(C)cc2C)nc2ccccc2c1=O,4.29% (inactive),89.5,93.8
CCOC(=O)C(C)Sc1nc2ccccc2c(=O)n1CC1CCCCC1 (stereo not drawn),7.81% (inactive),74.6,82.4
O=S(=O)(Nc1ccc(Oc2ncccn2)c(Cl)c1)c1ccc(F)cc1,4.78% (inactive),88.8,93.6
COC(=O)C1=C(Nc2ccc(C)cc2)C=C(C)C(C(=O)OC)C1c1ccc(F)cc1 (stereo not drawn),-31.5% (inactive),43.6,12.1
Cc1ccc(CN(N=Nc2nonc2N)c2nonc2N)c(C)c1,2.63% (inactive),76.9,79.6
